Compound activity deposited in PubChem by several laboratories.
Compounds with a hit are over-represented: about 4.3% of the library has one in this group of screens.
HSF1 activator: increases HSF-1 driven luciferase reporter signal; hit rate 1.7% among 300,000; AID 504408; NIH3T3-HGL HSF-1 luciferase reporter, MG132, 8 h; 100% = twice DMSO control signal; activation, % at 9 µM;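 active means mean replicate activation of at least 50% with a set share of replicates each reaching 50%; inconclusive means only one of those two conditions met; inactive means mean below 50% and too few replicates reaching it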;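 further: 0% = median of the neutral control wells and 100% = twice that signal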
Wnt act: activators of Wnt/beta-catenin signaling | AID 743398 | hit rate 1.2% among 300,000 | Wnt/beta-catenin reporter cell assay, activator, plate reader | activation, % at 9.35 µM; in the data active means activation above about 30%, passing the limit was not always enough; inconclusive means no clear call, values can overlap the other calls;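 further: 0% = neutral control wells and 100% = positive control wells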
SMARCA2 act: increases SMARCA2 function in MMTV reporter cells; hit rate 1% among 370,000; MG213 cells, MMTV-luciferase reporter, dexamethasone, overnight; activation, % at 9.1 µM; in the data active means activation above about 7.8%;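 further: 0% = vehicle wells and 100% = reference activator wells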
HSF1 inhib: HSF1 inhibition; NIH3T3-HGL HSE-luciferase, MG132-induced, luminescence 8 h; active compounds read low; activity change, negative = inhibition, % at 7.5 µM (by protocol); hit rate 0.77% among 300,000;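 active means more than half of replicate wells show activity change below -50%, luminescence cut by over half; inconclusive means some wells, but at most half, below -50%; inactive means no replicate well below -50%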;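 further: luciferase reports HSF-1 transcriptional activity via heat shock element; 0% = median of DMSO wells and -100% = zero luminescence signal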
MITF act: activators of MITF-driven TRPM1 promoter activity in SK-MEL-5 cells; SK-MEL-5 TRPM1-promoter luciferase, 24 h; % of positive control, neutral wells = 0; activation, % at 12.5 µM; hit rate 0.75% among 300,000; AID 588334;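 active means mean activation of at least 80% with every replicate also reaching 80%; inconclusive means mean reaches 80% but some replicate falls short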;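 further: 0% = neutral control wells and 100% = parthenolide positive control wells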
esBAF inh: blocks esBAF chromatin remodeling in mouse ES cells. Bmi1-luciferase knock-in reporter, 24 h; 100% = twice the neutral-well signal. reporter increase, % at 12.5 µM. hit rate 2% among 350,000; in the data active means activation above about 40%; inconclusive means no clear call, values can overlap the other calls;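 further: 0% = median of the plate's neutral control wells and 100% = double that signal; a rise in the Bmi1 reporter signal indicates esBAF inhibition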
The depositor's hits bear a star.

CCC(=O)Nc1ccc2c(c1)C(=O)N(C)[C@@H]1CC[C@@H](CC(=O)NCc3ccccc3)O[C@H]1CO2 was read as esBAF inh -2.9.
For COc1ccc(CN2C[C@@H](C)[C@H](OC)CN(C)C(=O)c3ccc(NC(=O)c4nc5ccccc5s4)cc3OC[C@H]2C)cc1 the results were esBAF inh 63.8*.
Screening COc1ccc(NC(=S)c2ccc3ccccc3n2)cc1 returned HSF1 activator 1.2, HSF1 inhib 5.7, MITF act 54.2 and esBAF inh inconclusive.
`COc1ccc(/C=C/c2cc(O)cc(O[C@@H]3O[C@H](CO)[C@@H](O)[C@H](O)[C@H]3O)c2)cc1O` gave Wnt act 72.3*, SMARCA2 act -1.6 and esBAF inh -24.5.
`COc1ccc(CNc2nc3ccccc3n2CCN2CCCCC2)c(OC)c1` gave HSF1 activator 73.5*, Wnt act -8.7, SMARCA2 act -1.9, HSF1 inhib 31.1, MITF act -13.7 and esBAF inh -62.5.
`CCOc1cccc(-c2cnc3cccnn23)c1` gave Wnt act 2.7, SMARCA2 act 5.3 and esBAF inh 61.3*.
For Cc1ccc(S(=O)(=O)N2CCN(C(=O)c3ccc4ccccc4n3)CC2)c(C)c1 the results were Wnt act 11.5, SMARCA2 act 2.3, MITF act 38.8 and esBAF inh 57.7*.
Screening COc1ccc2[nH]c3c(=O)n(CCCN4CCOCC4)cnc3c2c1 returned HSF1 activator -70.3, Wnt act 0.1, SMARCA2 act -1.4, HSF1 inhib -63.4*, MITF act -10.9 and esBAF inh -6.9.
For CN1CCN(CCCn2cnc3c(=O)oc4ccccc4c32)CC1 the results were HSF1 activator -8.2, Wnt act -1.1, SMARCA2 act -0.7, HSF1 inhib -5.5 and esBAF inh -15.2.
Screening O=C(C[n+]1cc(-c2ccc(F)cc2)n2c1CCC2)c1cccs1 returned HSF1 activator 32.2, Wnt act -1.8, SMARCA2 act -1.2, HSF1 inhib 17.0 and esBAF inh 46.0*.
For O=C(C[C@H]1CC[C@@H]2[C@H](COC[C@H](O)CN2Cc2cc(F)ccc2F)O1)N[C@@H]1CCN(Cc2ccccc2)C1 the results were esBAF inh 0.2.
Screening Nc1cccc(C(=O)OCC(=O)c2ccccc2)c1 returned HSF1 activator 29.1, Wnt act 39.6*, SMARCA2 act 3.3, HSF1 inhib 15.1 and MITF act 57.9.
O=c1c(-c2nc3ccccc3s2)cccn1Cc1ccccc1 was read as HSF1 activator 93.4*, SMARCA2 act 1.9, HSF1 inhib 49.7, MITF act inconclusive and esBAF inh inconclusive.
Screening CCC(=O)c1ccc(OCC(=O)Nc2ccccc2C(=O)N2CCCCC2)cc1 returned HSF1 activator -4.5, Wnt act 10.5, SMARCA2 act -0.1, HSF1 inhib -1.2, MITF act 1.3 and esBAF inh 2.1.
Clc1ccc(NCc2cccnc2)cc1 was read as HSF1 activator 19.2, Wnt act 1.7, SMARCA2 act -1.4, HSF1 inhib 3.1, MITF act -5.8 and esBAF inh -6.0.
For CCNC(=O)[C@@H]1[C@@H](CO)[C@@H]2Cn3c(cccc3=O)[C@@H]2N1Cc1ccccc1Cl the results were esBAF inh -1.8.
`Cc1cc2ncn(C(=O)N3CCCCCC3)c2cc1C` gave HSF1 activator 13.3, Wnt act 5.2, SMARCA2 act 1.2, HSF1 inhib 10.9, MITF act 30.9 and esBAF inh 49.3*.
Screening CC(C)CC#Cc1cnc2c(c1)C(=O)N([C@@H](C)CO)C[C@@H](C)[C@@H](CN(C)C(=O)c1cccc(F)c1)O2 returned esBAF inh -4.5.
CCCCCCCNC(=O)C1(CC2CC(c3ccccc3)=NO2)CCN(C(=O)OC(C)(C)C)CC1 (centres undefined) was read as Wnt act 13.2, SMARCA2 act 2.1, MITF act 51.2 and esBAF inh 62.0*.
O=C1NC(=S)S/C1=C/c1ccc(OC(=O)c2ccco2)cc1 was read as HSF1 activator 55.0*, Wnt act 8.7, SMARCA2 act -0.9, HSF1 inhib 19.0, MITF act 8.3 and esBAF inh 15.2.
`Cc1nnc(-c2ccccc2)o1` gave HSF1 activator -20.2, Wnt act 3.3, SMARCA2 act -3.4, HSF1 inhib 2.2, MITF act -3.6 and esBAF inh 5.1.
`CC(C)(C)OC(=O)N1Cc2ccccc2C[C@H]1C(=O)NCC(=O)Nc1ccc2c(c1)OCCO2` gave HSF1 activator -62.7, Wnt act -15.3, SMARCA2 act -4.7, HSF1 inhib -63.9*, MITF act -7.2 and esBAF inh -44.2.
O=C(C[C@H]1C[C@@H]2c3cc(NC(=O)C4CCC4)ccc3O[C@@H]2[C@@H](CO)O1)NC1CCCCC1 was read as esBAF inh 8.6.
For Cc1cc(Cl)nc(-c2ccccc2)n1 the results were HSF1 activator 10.7, Wnt act -1.9, SMARCA2 act -2.9, HSF1 inhib -0.4 and MITF act -0.5.
For C[C@H](CO)N1C[C@H](C)[C@H](CN(C)S(C)(=O)=O)Oc2ccc(NC(=O)Nc3ccc(C(F)(F)F)cc3)cc2C1=O the results were esBAF inh -1.9.
Screening CN1CCN(C(=O)C[C@@H]2C[C@@H]3c4cc(NS(C)(=O)=O)ccc4O[C@@H]3[C@@H](CO)O2)CC1 returned esBAF inh 6.3.
Screening Oc1ccc(/C=N/N=C/c2ccc(O)cc2)cc1 returned HSF1 activator -3.1, Wnt act -2.4, SMARCA2 act 3.0, HSF1 inhib -2.2, MITF act 26.5 and esBAF inh 26.8.
Cc1ccc(C)c(OCC(=O)O/N=C(\N)c2cccnc2)c1 was read as HSF1 activator 31.6, Wnt act 7.3, SMARCA2 act 5.7, HSF1 inhib 5.9, MITF act 23.9 and esBAF inh 8.4.
Screening COC(=O)CN1C(=O)S/C(=C/c2cc(C)n(C)c2C)C1=O returned HSF1 activator 36.4, Wnt act inconclusive, SMARCA2 act 3.1, HSF1 inhib 21.0, MITF act 69.5 and esBAF inh 56.6*.
`O=C(Nc1cccc(Cl)c1)c1ccc2ncsc2c1` gave HSF1 activator 22.2, Wnt act 17.0, SMARCA2 act 1.4, HSF1 inhib 6.9, MITF act 46.5 and esBAF inh 48.5*.
`N#Cc1ccccc1NC(=O)CSc1nccn1CCc1ccccc1` gave HSF1 activator 2.2, SMARCA2 act 0.7, HSF1 inhib 9.6, MITF act 51.7 and esBAF inh 56.0*.
`Cc1cccc2nc(COc3ccc4ccccc4c3Br)cn12` gave HSF1 activator 37.7, Wnt act 0.1, SMARCA2 act 2.4, HSF1 inhib 30.2 and MITF act 99.9*.
`Cn1c(SCc2ccccc2)nnc1-c1ccc2c(c1)OCO2` gave HSF1 activator 29.9, Wnt act -4.7, SMARCA2 act 3.7, HSF1 inhib 10.9, MITF act 10.8 and esBAF inh 51.7*.
